In all, about 5,500 compounds went through this assay and about 2,000 (36%) were called active. Roughly 18% stayed inconclusive and do not appear here. Cut-off read from the data, not from the text of the source: active = normalized growth mostly below about 0.91 (no sharp cut-off); inconclusive = no clear call, values can overlap the other calls; inactive = mostly above about 0.92. The list shows a part of the results.
Test: chemical genetic growth profiling, strain panel (AID 1159580);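 note: tested at 20 µM; growth read once vehicle control cultures reached saturation at 30 °C; 1 = growth at the plate median or of vehicle wells; lower values mean less growth of the strain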
Conditions: growth OD

Measured: normalized growth

CCCCC1C(=O)N(c2ccccc2)N(c2ccc(O)cc2)C1=O (stereo not given)
inactive: S. cerevisiae deletion strains, locus YJR075W, strain HOC1, hits give low values 0.998 | S. cerevisiae deletion strains, locus YKL009W, strain mrt4, hits give low values 1.01 | S. cerevisiae deletion strains, locus YKL068W, hits give low values 0.987 | S. cerevisiae deletion strains, locus YKL085W, strain MDH1 (second series), hits give low values 0.993 | S. cerevisiae deletion strains, locus YKL085W, strain MDH1, hits give low values 0.993 | S. cerevisiae deletion strains, locus YKL160W, strain elf1, hits give low values 1.03 | S. cerevisiae deletion strains, locus YKL190W, strain CNB1, hits give low values 1 | S. cerevisiae deletion strains, locus YKR001C, strain vps1, hits give low values 0.927 | S. cerevisiae deletion strains, locus YKR026C, strain gcn3, hits give low values 1.01 | S. cerevisiae deletion strains, locus YKR091W, strain srl3, hits give low values 0.996 | S. cerevisiae deletion strains, locus YLL001W, strain dnm1, hits give low values 1.02 | S. cerevisiae deletion strains, locus YLL026W, hits give low values 1 | S. cerevisiae deletion strains, locus YLL041C, strain sdh2, hits give low values 1 | S. cerevisiae deletion strains, locus YLR027C, strain aat2, hits give low values 0.994 | S. cerevisiae deletion strains, locus YLR039C, strain RIC1, hits give low values 0.963 | S. cerevisiae deletion strains, locus YLR058C, strain SHM2, hits give low values 0.976 | S. cerevisiae deletion strains, locus YLR102C, strain apc9, hits give low values 0.996 | S. cerevisiae deletion strains, locus YLR113W, strain HOG1, hits give low values 0.948 | S. cerevisiae deletion strains, locus YLR221C, strain rsa3, hits give low values 1.02 | S. cerevisiae deletion strains, locus YLR258W, strain gsy2, hits give low values 0.998 | S. cerevisiae deletion strains, locus YLR262C, strain YPT6 (second series), hits give low values 0.956 | S. cerevisiae deletion strains, locus YLR262C, strain YPT6, hits give low values 0.903 | S. cerevisiae deletion strains, locus YLR268W, strain sec22, hits give low values 1.04 | S. cerevisiae deletion strains, locus YLR320W, strain mms22, hits give low values 1.04 | S. cerevisiae deletion strains, locus YLR330W, strain CHS5, hits give low values 0.996 | S. cerevisiae deletion strains, locus YLR342W, strain FKS1 (second series), hits give low values 0.99 | S. cerevisiae deletion strains, locus YLR342W, strain FKS1, hits give low values 1.01 | S. cerevisiae deletion strains, locus YLR357W, strain rsc2, hits give low values 1.01 | S. cerevisiae deletion strains, locus YLR370C, strain arc18, hits give low values 1 | S. cerevisiae deletion strains, locus YLR371W, strain rom2, hits give low values 0.971 | S. cerevisiae deletion strains, locus YLR384C, strain iki3, hits give low values 0.997 | S. cerevisiae deletion strains, locus YLR418C, strain cdc73, hits give low values 1 | S. cerevisiae deletion strains, locus YML016C, strain PPZ1, hits give low values 0.991 | S. cerevisiae deletion strains, locus YML032C, strain rad52, hits give low values 0.996 | S. cerevisiae deletion strains, locus YML120C, strain ndi1, hits give low values 1.01 | S. cerevisiae deletion strains, locus YML124C, strain tub3, hits give low values 0.99 | S. cerevisiae deletion strains, locus YMR058W, strain fet3, hits give low values 1 | S. cerevisiae deletion strains, locus YMR078C, strain ctf18, hits give low values 0.986 | S. cerevisiae deletion strains, locus YMR125W, strain sto1, hits give low values 1 | S. cerevisiae deletion strains, locus YMR129W, hits give low values 1.01 | S. cerevisiae deletion strains, locus YMR205C, strain PFK2, hits give low values 1.02 | S. cerevisiae deletion strains, locus YMR223W, strain ubp8, hits give low values 0.968 | S. cerevisiae deletion strains, locus YMR231W, strain pep5, hits give low values 1 | S. cerevisiae deletion strains, locus YMR307W, strain GAS1, hits give low values 0.952 | S. cerevisiae deletion strains, locus YNL067W, strain RPL9B, hits give low values 0.999 | S. cerevisiae deletion strains, locus YNL071W, strain lat1, hits give low values 0.997 | S. cerevisiae deletion strains, locus YNL153C, strain GIM3, hits give low values 0.984 | S. cerevisiae deletion strains, locus YNL183C, strain NPR1, hits give low values 0.954 | S. cerevisiae deletion strains, locus YNL209W, strain ssb2, hits give low values 1 | S. cerevisiae deletion strains, locus YNL233W, strain BNI4, hits give low values 0.989 | S. cerevisiae deletion strains, locus YNL248C, strain rpa49, hits give low values 1.03 | S. cerevisiae deletion strains, locus YNL250W, strain rad50, hits give low values 0.985 | S. cerevisiae deletion strains, locus YNL271C, strain bni1, hits give low values 1 | S. cerevisiae deletion strains, locus YNL298W, strain CLA4, hits give low values 0.987 | S. cerevisiae deletion strains, locus YNL307C, strain MCK1, hits give low values 0.987 | S. cerevisiae deletion strains, locus YNL322C, strain KRE1 (second series), hits give low values 1.02 | S. cerevisiae deletion strains, locus YNL322C, strain KRE1, hits give low values 0.993 | S. cerevisiae deletion strains, locus YNR049C, strain mso1, hits give low values 1.01 | S. cerevisiae deletion strains, locus YNR052C, strain pop2, hits give low values 0.996 | S. cerevisiae deletion strains, locus YOL006C, strain TOP1, hits give low values 0.982 | S. cerevisiae deletion strains, locus YOL012C, strain htz1 0.972 | S. cerevisiae deletion strains, locus YOL147C, strain pex11, hits give low values 0.998 | S. cerevisiae deletion strains, locus YOR001W, strain rrp6, hits give low values 0.989 | S. cerevisiae deletion strains, locus YOR061W, strain CKA2, hits give low values 0.959 | S. cerevisiae deletion strains, locus YOR069W, strain VPS5, hits give low values 1 | S. cerevisiae deletion strains, locus YOR070C, strain gyp1, hits give low values 1.02 | S. cerevisiae deletion strains, locus YOR080W, strain dia2, hits give low values 0.993 | S. cerevisiae deletion strains, locus YOR083W, strain WHI5, hits give low values 1.04 | S. cerevisiae deletion strains, locus YOR106W, strain vam3, hits give low values 1.02 | S. cerevisiae deletion strains, locus YOR136W, strain idh2, hits give low values 0.983 | S. cerevisiae deletion strains, locus YOR144C, strain elg1, hits give low values 0.985 | S. cerevisiae deletion strains, locus YOR184W, strain ser1, hits give low values 0.983 | S. cerevisiae deletion strains, locus YOR231W, strain MKK1, hits give low values 0.987 | S. cerevisiae deletion strains, locus YOR265W, strain rbl2, hits give low values 0.996 | S. cerevisiae deletion strains, locus YOR270C, strain vph1, hits give low values 1.03 | S. cerevisiae deletion strains, locus YOR290C, strain snf2, hits give low values 1.02 | S. cerevisiae deletion strains, locus YOR316C, strain cot1, hits give low values 0.989 | S. cerevisiae deletion strains, locus YPL051W, strain arl3, hits give low values 1.01 | S. cerevisiae deletion strains, locus YPL055C, strain LGE1, hits give low values 0.938 | S. cerevisiae deletion strains, locus YPL078C, strain atp4, hits give low values 1.02 | S. cerevisiae deletion strains, locus YPL106C, strain sse1, hits give low values 1.02 | S. cerevisiae deletion strains, locus YPL240C, strain hsp82, hits give low values 1.01 | S. cerevisiae deletion strains, locus YPL241C, strain CIN2, hits give low values 0.99 | S. cerevisiae deletion strains, locus YPL256C, strain CLN2, hits give low values 0.953 | S. cerevisiae deletion strains, locus YPR119W, strain clb2, hits give low values 0.982 | S. cerevisiae deletion strains, locus YPR141C, strain kar3, hits give low values 0.972 | S. cerevisiae deletion strains, locus YPR163C, strain tif3, hits give low values 0.986 | S. cerevisiae deletion strains, locus YPR167C, strain met16, hits give low values 0.987 | S. cerevisiae deletion strains, strain wtn01, hits give low values 1 | S. cerevisiae strains, strain wild type, hits give low values 1
